Experimental data taken from the supplement of paper PMC6555819.

Assays:
Experiment in all cases: PBM binding z-score (relative to random genomic background probes); higher = stronger binding; sequences stand for … in GC…GCGATTGACAGCGTAGAATGAAGG
[1] = tested on: PPARg:RXRa DBDmut IVT, anti-RXR (DBD mutation: RXRa K156A/R161A, NR concentration 270 nM, RXRa partner concentration 90 nM)
In short: (§1)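 Custom Agilent 4×180K protein-binding microarrays carried double-stranded probes. Their 34-nt variable regions held direct-repeat seeds, single-nucleotide variants, half-site ablations and random human genomic background sequences. Arrays were incubated 1 h with ligand-free nuclear receptor dimers in PBS pH 7.4, 2% milk, 0.02% Triton X-100, 1 mM DTT, 0.2 mg/mL BSA and 0.4 mg/ml salmon testes DNA. Antibodies against each partner (one per run) detected binding, and scanned fluorescence was regression-normalized. Binding z-scores use random background probes as reference.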

[2] = tested on: PPARg:RXRa IVT, anti-PPARg (NR concentration 270 nM, RXRa partner concentration 90 nM)
In short: as §1

[3] = tested on: PPARg DBDmut:RXRa IVT, anti-PPARg (DBD mutation: PPARg1 K132A/R137A, NR concentration 270 nM, RXRa partner concentration 90 nM)
In short: as §1

[4] = tested on: PPARg DBDmut IVT, anti-PPARg (DBD mutation: PPARg1 K132A/R137A, NR concentration 270 nM)
In short: as §1

[5] = tested on: PPARg homodimer (NR concentration 180 nM)
In short: as §1

[6] = tested on: PXR:RXRa (NR concentration 270 nM, RXRa partner concentration 90 nM)
In short: as §1

[7] = tested on: PXR homodimer (NR concentration 270 nM)
In short: as §1

[8] = tested on: RARa:RXR (NR concentration 270 nM, RXRa partner concentration 90 nM)
In short: as §1

[9] = tested on: RARa homodimer (NR concentration 270 nM)
In short: as §1

[10] = tested on: RARb:RXRa (NR concentration 270 nM, RXRa partner concentration 90 nM)
In short: as §1

[11] = tested on: RARb homodimer (NR concentration 270 nM)
In short: as §1

[12] = tested on: RARg:RXRa (NR concentration 270 nM, RXRa partner concentration 90 nM)
In short: as §1

[13] = tested on: RARg homodimer (NR concentration 270 nM)
In short: as §1

[14] = tested on: RXRa DBDmut IVT, anti-RXR (DBD mutation: RXRa K156A/R161A, NR concentration 90 nM)
In short: as §1

[15] = tested on: RXRa homodimer (NR concentration 180 nM)
In short: as §1

[16] = tested on: THRa:RXRa (NR concentration 90 nM, RXRa partner concentration 90 nM)
In short: as §1

[17] = tested on: THRa homodimer (NR concentration 90 nM)
In short: as §1

[18] = tested on: VDR homodimer (NR concentration 270 nM)
In short: as §1

Sequence | PBM binding z-score [1] | PBM binding z-score [2] | PBM binding z-score [3] | PBM binding z-score [4] | PBM binding z-score [5] | PBM binding z-score [6] | PBM binding z-score [7] | PBM binding z-score [8] | PBM binding z-score [9] | PBM binding z-score [10] | PBM binding z-score [11] | PBM binding z-score [12] | PBM binding z-score [13] | PBM binding z-score [14] | PBM binding z-score [15] | PBM binding z-score [16] | PBM binding z-score [17] | PBM binding z-score [18]
TCTATTAGTTGAGTAGGGCAACCGAAACAGCGGA | 2.19 | 2.75 | 0.301 | 0.883 | 0.0171 | -0.0938 | -0.0884 | 0.248 | -0.221 | 0.507 | 0.153 | 0.16 | 0.294 | 0.368 | 0.116 | -0.257 | -0.445 | -0.411
CCTACTAGGTCAATGGTCAGCTAAAGCAGCTCGC | 7.63 | 7.77 | 2.1 | 1.05 | 2.62 | 1.26 | 0.377 | 1.95 | 0.521 | 3.89 | 3.28 | 3.39 | 4.16 | 1.71 | 2.26 | 2.47 | 0.868 | 0.437
CAAACTAGGTCACAGAGGTCATAGTCCGTGCGTA | 8.64 | 9.13 | 4.61 | 1.67 | 6.77 | 6.52 | 12.2 | 7.31 | 3.54 | 5.27 | 5.33 | 6.83 | 7.33 | 3.4 | 7.32 | 4.76 | 3.22 | 7.02
GCGACTGGGGCATCAGCAGGTTACCAGAACTTAA | 3.48 | 3.19 | -0.703 | -1.1 | 0.612 | -0.0392 | -0.687 | 0.483 | -0.801 | 0.987 | 0.768 | 0.911 | 0.328 | -0.241 | 0.262 | 0.858 | -0.159 | -0.517
ATCGAAAGGTCGAAGGGGAGTATACCCACCCGAA | -0.023 | 1.38 | 1.29 | 0.309 | 1.15 | 2.21 | 0.32 | 2.79 | 0.273 | 3.73 | 2.2 | 3.86 | 3.58 | 0.681 | 4.21 | 1.73 | -0.345 | 0.649
CCTGACGGGTCACGAGGTTATAGCACGACGAGCG | 2.13 | 3.75 | 0.388 | 0.539 | 3.04 | 4.13 | 0.0429 | 5.48 | 1.05 | 4.32 | 3.55 | 5.83 | 5.33 | 1.42 | 6.19 | 3.3 | 1.14 | 1.87
AGAATGAGGTTAAGATCGGGGAAACAGAATACAT | 3.24 | 2.85 | 1.19 | 0.972 | 1.09 | 0.98 | 0.624 | 1.93 | 0.617 | 1.95 | 0.944 | 2.19 | 1.53 | 1.28 | 2.25 | 2.54 | 0.927 | 0.542
CAAACTAGGTCACCGGAAGGTCCAAGTCCGCATG | 8.74 | 8.78 | 2.63 | 2.9 | 2.36 | 2.43 | -0.0607 | 3.18 | 1.11 | 4.39 | 3.77 | 5.27 | 5.86 | 1.82 | 3.81 | 3.59 | 2.3 | 1.68
TCTTGTAGATCAAGCAGGATAAGAAAGCCTGAGT | 1.53 | 0.265 | 0.695 | 0.533 | 0.027 | -0.0334 | 0.538 | 0.108 | 0.37 | -0.349 | -0.48 | -0.278 | -0.0385 | 0.533 | -0.0789 | -0.341 | -0.704 | 0.105
GCTTGTATATCAAGGTTAAGAAAGACTAAGCTAA | 0.247 | 0.653 | 0.195 | 0.533 | -0.0686 | 0.625 | -0.223 | 0.967 | 0.663 | 1.03 | 0.176 | 0.526 | 0.28 | 0.464 | 0.746 | 1.24 | -0.21 | -0.0299
CGTACAGGGTCAGCTAGGCCAGAGTAGGGACGGC | 1.75 | 2.64 | 0.166 | -0.287 | 1.47 | 2.28 | -0.805 | 3.32 | -0.147 | 4.16 | 3.07 | 4.55 | 4.77 | 1.93 | 4.1 | 3.05 | 0.562 | 1.14
CCTCGGAGGACAGAAGGTCGGAGCTGTCCGCTTT | -0.473 | -0.963 | -1.7 | -2.08 | 0.00885 | -0.282 | -0.764 | -0.413 | -0.449 | 1.12 | 1.03 | 0.91 | 0.81 | -0.0663 | -0.268 | 0.396 | -0.577 | -0.651
CCTAGCAGGCCAACCTGGGTCACTCAAGGCTTGA | 1.14 | 1.46 | -0.885 | -0.95 | 0.425 | 1.46 | -0.576 | 1.44 | 0.141 | 1.96 | 2.56 | 1.54 | 2.02 | -0.209 | 1.23 | 3.63 | 0.233 | -0.163
CAAACTATGTCACAGAGGTCAAAGTCCGTGCGTA | 5.08 | 5.55 | 0.905 | 0.872 | 3.02 | 5.88 | 3.31 | 5.97 | 1.58 | 4.19 | 4.82 | 5.68 | 5.01 | 2.12 | 6.58 | 3.83 | 1.89 | 4.59
TCATACAGGTAATACAGGTGAAAGTCGGCATCTA | 3.1 | 2.32 | 1.11 | 1.28 | 1.24 | 0.855 | 0.48 | 1.23 | 1.28 | 0.835 | 0.84 | 0.731 | 0.586 | 1.65 | 1.23 | 1.18 | 0.583 | 0.391
CCTAACGGGTCAAGGTTATAGCACGGGTGGTACG | 0.873 | 2.74 | -0.204 | -0.102 | 2.32 | 2.84 | 0.496 | 3.76 | 1.14 | 3.9 | 3.19 | 4.47 | 4.4 | 0.639 | 4.35 | 2.8 | 0.625 | 1.37
